± gives the standard deviation.
Key:
[1] = system: MILI (PIWIL2) piRISC loaded with L1MC piRNA (26 nt); assay: pre-steady-state target cleavage rate (min^-1); guide: L1MC piRNA 5'p-UAACUAAAUACUAUGCAAGCUGUAGG; higher = faster piRNA-guided slicing of the target
Method in brief: (§1)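 With or without 500 nM GTSF1 partner protein, 1 nM active affinity-purified piRISC carrying one synthetic guide was mixed with 0.1 nM transcribed, DNA-blocked target RNA library in HEPES–potassium acetate buffer at 33 °C for 0–8 or 0–960 min. Uncleaved targets were sequenced and normalised to depth and to weakly complementary targets, three trials were pooled, and k3 was capped at 0.0001 min^-1. The pre-steady-state cleavage rate came from a burst-and-steady-state fit.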

[2] = system: EfPiwi piRISC loaded with L1MC piRNA (26 nt); assay: pre-steady-state target cleavage rate (min^-1); auxiliary factor: 500 nM Ephydatia muelleri Gtsf1; guide: L1MC piRNA 5'p-UAACUAAAUACUAUGCAAGCUGUAGG; MIWI and MILI are mouse PIWI proteins and EfPiwi is from a freshwater sponge; tags in brackets are library labels; higher = faster piRNA-guided slicing of the target
Method in brief: as §1

[3] = auxiliary factor: 500 nM mouse GTSF1
[4] = auxiliary factor: none (no GTSF1)

Sequence	pre-steady-state target cleavage rate [1, 3]	pre-steady-state target cleavage rate [1, 4]	pre-steady-state target cleavage rate [2]
UCCUCCUACAGCUUACAUAGUAUUUAGUUA	0.276 ± 0.016	0.00586 ± 0.0026	0.106 ± 0.028
UCCUGGAUCACCUUGCAUAGUAAUUAGUUA	0.198 ± 0.03	0.00446 ± 0.0029	0.123 ± 0.049
UCCUGGAUCACCUUGCAUAGUAUUUAGUUA	0.234 ± 0.023	0.00706 ± 0.0023	0.018 ± 0.0063
UCCUGGAUCAGCUUCAUAGUAUUUAGUUA	0.235 ± 0.012	0.00548 ± 0.0028	0.00789 ± 0.0033
UCCUGGUACAGCUUGCAUAGUUUUUAGUAA	0.0656 ± 0.014	0.00501 ± 0.0027	0.00728 ± 0.0027
UCCUGGUACAGCUUGCAUAGUAUUUAGUGUA	0.143 ± 0.021	0.00896 ± 0.0033	0.00435 ± 0.0027
UCCUCCUACAGCUUGCAUAGUAUUUCAGUUA	0.463 ± 0.073	0.0049 ± 0.0029	0.00437 ± 0.0022
UCCUCCUACAGCUUGGAUUGUAUUUAGUUA	0.165 ± 0.015	0.00457 ± 0.002	0.0225 ± 0.0082
UCCUGGUCCAGCUUGCAUAGUAUUUAGUUA	0.232 ± 0.02	0.0129 ± 0.0037	0.0262 ± 0.007
UCCUGCUUCAGCUUGCAUACUAUUUAGUUA	0.0698 ± 0.01	0.00358 ± 0.002	0.00801 ± 0.0025
UCCUGGAUGAGCUCGCAUAGUAUUUAGUUA	0.241 ± 0.017	0.0047 ± 0.0035	0.0143 ± 0.0042
UCCUGCUACAGCUUGCAUUGUAAUUAGUUA	0.201 ± 0.024	0.00494 ± 0.0018	0.00519 ± 0.0025
UCCUCCUACAGCUUGCAUAGUAUUUAGUCA	0.303 ± 0.025	0.00856 ± 0.0028	0.00693 ± 0.003
UCCUGGAACAGCUUGCAUAGUAUAUUAGUUA	0.247 ± 0.019	0.00778 ± 0.0024	0.0104 ± 0.0043
UCCUGCAACUGCUUGCAUAGUAUUUAGUUA	0.322 ± 0.025	0.00581 ± 0.0026	0.0198 ± 0.0044
UCCUGCUACAGCUUGCAUAGUAAUUAGUUA	0.271 ± 0.028	0.00539 ± 0.0023	0.0061 ± 0.0022
UCCUGGUACAGCUUGCAUAGUAUAUUGUUA	0.146 ± 0.042	0.00411 ± 0.0035	0.00333 ± 0.0026

Reference: the supplement of paper PMC10338343
